Experimental data reported in PubChem BioAssay (Tox21).
Unmarked numbers belong to inactive results. Records with an inconclusive call do not appear. A call without a number means that no potency is given here. Activity calls are given as the source filed them. Unless noted, calls come from the whole dose curve; as a rule, active = well fitted curve in the direction sought with a large enough effect in the repeat runs; inconclusive = weak or mixed curves; inactive = no such curve, though single readings can be large; an effect the other way counts as inactive or inconclusive.

Key:
[1] = target: Luciferin 4-monooxygenase (Photinus pyralis) (UniProt P08659); assay: qHTS assay to identify small molecule inhibitors of firefly luciferase (AID 1224835); note: nearly all actives have a fitted effect of over 25% in size
In short: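 Biochemical qHTS: compounds run as interplate titrations against purified firefly enzyme, with D-luciferin and ATP each at its KM concentration. Light output recorded by CCD imaging.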

[2] = qHTS assay to identify small molecule agonists of the constitutive androstane receptor (CAR) signaling pathway - cell viability counter screen (AID 1224836); note: nearly all actives have a fitted effect of over 45% in size
In short: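 Double-stable HepG2 hepatoma cells (hCAR plus CYP2B6-2.2kb) are treated for 23 h at 37 C with test compounds in 15-point concentration series. PK11195 at 0.75 uM final is co-added. Cell viability is quantified by CellTiter-Fluor.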

[3] = qHTS assay to identify small molecule antagonists of the constitutive androstane receptor (CAR) signaling pathway - cell viability counter screen (AID 1224837); note: nearly all actives have a fitted effect of over 45% in size
In short: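 Cytotoxicity counter-screen: CellTiter-Fluor fluorescence after 23 h compound exposure (15-point qHTS) in double-stable HepG2-CYP2B6-hCAR cells, with 50 nM CITCO added.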

[4] = target: Nuclear receptor subfamily 1 group I member 3 (Homo sapiens) (UniProt Q14994); assay: qHTS assay to identify small molecule antagonists of the constitutive androstane receptor (CAR) signaling pathway (AID 1224838);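 note: HepG2 cells stably expressing hCAR with CYP2B6 luciferase reporter stimulated by CITCO; nearly all actives have a fitted effect of over 40% in size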
In short: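 Antagonism measured as luciferase signal (ONE-Glo, 30 min, room temperature) in CAR-stimulated cells: HepG2-CYP2B6-hCAR double-stable line exposed 24 hr at 37 C to compound in a 15-point series plus 50 nM CITCO.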

[5] = target: Nuclear receptor subfamily 1 group I member 3 (Homo sapiens) (UniProt Q14994); assay: qHTS assay to identify small molecule agonists of the constitutive androstane receptor (CAR) signaling pathway (AID 1224839);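 note: HepG2 cells stably carrying human CAR and a CYP2B6 luciferase reporter; nearly all actives have a fitted effect of over 15% in size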
In short: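 Readout: firefly luciferase luminescence via ONE-Glo. System: HepG2 double-stable for hCAR and CYP2B6-2.2kb. Conditions: 15-point compound titration, PK11195 at 0.75 uM final, 24 h incubation.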

[6] = qHTS assay to identify small molecule antagonists of the estrogen related receptor signaling pathway with the pleiotropic PPARgamma coactivator (PGC) from Tox21 10K library - cell viability counter screen (AID 1224840; active = well fitted cell-killing curve with a large enough effect in the repeat runs, not every such curve was filed as active; note: nearly all actives have a fitted effect of over 40% in size)
In short: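 Counter-screen for cytotoxicity: after 17.5 h compound exposure at 37 C, CellTiter-Fluor reagent added to PGC/ERR cells for 30 min and fluorescence read. Cells were seeded at 2,000 per well 6 h before dosing.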

[7] = target: Thyrotropin receptor (Homo sapiens) (UniProt P16473); assay: qHTS assay to identify small molecule agonists of the thyroid stimulating hormone receptor (TSHR) signaling pathway (AID 1224843; calls by dose curve; note: nearly all actives have a fitted effect of over 45% in size; note: potency is the fitted concentration of half-maximal effect)
In short: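 Agonist-mode screen: TSHR HEK293 cells received test chemicals for half an hour at room temperature, then HTRF cAMP detection reagents for one hour prior to fluorescence measurement. Each chemical ran as a 15-concentration series, triplicated.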

[8] = qHTS assay to identify small molecule agonists of the hypoxia (HIF-1) signaling pathway - cell viability counter screen (AID 1224844; calls by dose curve; note: nearly all actives have a fitted effect of over 50% in size)
In short: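 Cytotoxicity measured by CellTiter-Glo ATP luminescence in the wells also read for beta-lactamase signal. Cells were HRE-bla ME-180 (2,000/well, 0.5% dialyzed FBS), exposed to compounds for 17 h at 37C.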

[9] = qHTS assay to identify small molecule agonists of H2AX (AID 1224845; active = well fitted activation curve with a large enough effect in the signal ratio in the repeat runs, not every such curve was filed as active; the % refers to the signal ratio)
In short: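 Wild-type CHO-K1 cells, plated overnight, exposed 3hr at 37C to 15 concentrations (0.76% DMSO final). Lysed, then HTRF anti-pH2AX (S139) cryptate and anti-H2AX-d2 antibodies, 24 hr room temperature; 665/620 nm emission read.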

[10] = qHTS assay to identify small molecule agonists of H2AX - cell viability counter screen (AID 1224847; calls by dose curve; note: top concentration of the series differs between compounds; nearly all actives have a fitted effect of over 30% in size)
In short: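 For this counter screen, overnight-attached CHO-K1 cells received test compounds (15 concentrations, 0.76% DMSO final); 3 hr later at 37C, CellTiter-Glo reagent was added and luminescence recorded after 30 min at room temperature.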

[11] = qHTS RealTime-Glo MT Cell Viability Assay in HepG2 cells - 24 hour (AID 1224867); note: nearly all actives have a fitted effect of over 50% in size
In short: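 HepG2 cells (600/well) were dispensed with RealTime-Glo reagents, incubated 5 h at 37 °C, then treated with compounds in DMSO for up to 40 h. Nonlytic NanoLuc luminescence reflecting viable cells was read at each stated time point.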

[12] = qHTS RealTime-Glo MT Cell Viability Assay in HEK293 cells - 32 hour (AID 1224868); note: top concentration of the series differs between compounds; nearly all actives have a fitted effect of over 50% in size
In short: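 HEK293 cells seeded with NanoLuc/prosubstrate reagent, rested 5 h at 37 C, then dosed and kept at 37 C up to 40 h. Nonlytic real-time luminescence from viable cells read at 0, 8, 16, 24, 32 and 40 h.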

[13] = qHTS RealTime-Glo MT Cell Viability Assay in HepG2 cells - 40 hour (AID 1224870); note: nearly all actives have a fitted effect of over 50% in size
In short: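 HepG2 cells (600/well) mixed with RealTime-Glo MT reagent, settled 5 h at 37 C/5% CO2 before compound addition. Nonlytic NanoLuc luminescence from viable-cell prosubstrate reduction read repeatedly during 40 h treatment at 37 C.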

[14] = A CellTox Green Cytotoxicity Assay to monitor cytotoxicity in HEK293 cells - 40 hour (AID 1224871); note: nearly all actives have a fitted effect of over 45% in size; note: potency is the fitted concentration of half-maximal effect
In short: (§1)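 Fluorescence from a DNA-binding dye excluded by viable cells was measured repeatedly in the same HEK293 wells (600 cells/well) during continuous compound exposure at 37 C. Each assay gives one read point: 0, 8, 16, 24, 32 or 40 h.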

[15] = qHTS assay to identify small molecule agonists of the estrogen related receptor signaling pathway with the pleiotropic PPARgamma coactivator (PGC) from Tox21 10K library (AID 1224842); note: nearly all actives have a fitted effect of over 15% in size
In short: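 PGC/ERR reporter cell line, 2,000 cells per well, incubated 6 h at 37 C before 23 nL compound in DMSO was added. After 18 h at 37 C, One-Glo luminescence read following 30 min at room temperature.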

[16] = qHTS assay to identify small molecule agonists of the hypoxia (HIF-1) signaling pathway (AID 1224846; active = well fitted activation curve with a large enough effect in the signal ratio in the repeat runs, not every such curve was filed as active; the % refers to the signal ratio)
In short: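 Compounds added to ME-180 cells carrying hypoxia-response-element beta-lactamase reporter (0.5% dialyzed FBS, 5 h preplating), 17 h at 37C; agonist activity detected by CCF4-AM B/G FRET read-out.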

[17] = qHTS assay to identify small molecule antagonists of the estrogen related receptor (ERR) signaling pathway from Tox21 library (AID 1224848); note: nearly all actives have a fitted effect of over 50% in size
In short: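 Quantitative high-throughput format: ERR reporter cells (2,000/well) pre-incubated 6 h, treated 18 h at 37 C with compounds in DMSO alongside positive and negative controls, then read by ONE-Glo luminescence.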

[18] = qHTS assay to identify small molecule agonists of the estrogen related receptor (ERR) signaling pathway from Tox21 library (AID 1224849; calls by dose curve; note: nearly all actives have a fitted effect of over 15% in size); settings: ERR reporter cell line, ONE-Glo luciferase, 18 h; at 92.4 µM (top of the series) unless noted
In short: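 Luminescent agonist read-out (One-Glo, 30-minute room-temperature incubation) following 18-hour compound treatment at 37 C of the ERR cell line, which had been plated 6 hours before dosing.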

[19] = A CellTox Green Cytotoxicity Assay to monitor cytotoxicity in HEK293 cells - 0 hour (AID 1224869); note: nearly all actives have a fitted effect of over 50% in size
In short: as §1

Sequence of Luciferin 4-monooxygenase (Photinus pyralis) (P08659 whole entry, looked up): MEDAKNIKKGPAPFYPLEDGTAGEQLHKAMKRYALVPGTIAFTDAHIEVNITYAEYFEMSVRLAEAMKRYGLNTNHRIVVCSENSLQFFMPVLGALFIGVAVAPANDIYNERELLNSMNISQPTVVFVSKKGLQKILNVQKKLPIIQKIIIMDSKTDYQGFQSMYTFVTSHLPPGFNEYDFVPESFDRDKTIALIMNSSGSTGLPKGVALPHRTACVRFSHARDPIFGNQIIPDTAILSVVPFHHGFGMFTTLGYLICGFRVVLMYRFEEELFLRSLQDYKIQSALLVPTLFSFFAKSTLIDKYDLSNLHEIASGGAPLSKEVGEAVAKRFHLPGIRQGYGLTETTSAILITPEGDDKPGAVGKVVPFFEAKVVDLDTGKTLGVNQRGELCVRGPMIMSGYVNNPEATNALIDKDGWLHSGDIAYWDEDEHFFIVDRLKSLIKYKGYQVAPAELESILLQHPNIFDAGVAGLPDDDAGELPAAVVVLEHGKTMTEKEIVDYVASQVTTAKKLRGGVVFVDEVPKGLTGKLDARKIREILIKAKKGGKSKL
Sequence of Thyrotropin receptor (Homo sapiens) (P16473 whole entry, looked up): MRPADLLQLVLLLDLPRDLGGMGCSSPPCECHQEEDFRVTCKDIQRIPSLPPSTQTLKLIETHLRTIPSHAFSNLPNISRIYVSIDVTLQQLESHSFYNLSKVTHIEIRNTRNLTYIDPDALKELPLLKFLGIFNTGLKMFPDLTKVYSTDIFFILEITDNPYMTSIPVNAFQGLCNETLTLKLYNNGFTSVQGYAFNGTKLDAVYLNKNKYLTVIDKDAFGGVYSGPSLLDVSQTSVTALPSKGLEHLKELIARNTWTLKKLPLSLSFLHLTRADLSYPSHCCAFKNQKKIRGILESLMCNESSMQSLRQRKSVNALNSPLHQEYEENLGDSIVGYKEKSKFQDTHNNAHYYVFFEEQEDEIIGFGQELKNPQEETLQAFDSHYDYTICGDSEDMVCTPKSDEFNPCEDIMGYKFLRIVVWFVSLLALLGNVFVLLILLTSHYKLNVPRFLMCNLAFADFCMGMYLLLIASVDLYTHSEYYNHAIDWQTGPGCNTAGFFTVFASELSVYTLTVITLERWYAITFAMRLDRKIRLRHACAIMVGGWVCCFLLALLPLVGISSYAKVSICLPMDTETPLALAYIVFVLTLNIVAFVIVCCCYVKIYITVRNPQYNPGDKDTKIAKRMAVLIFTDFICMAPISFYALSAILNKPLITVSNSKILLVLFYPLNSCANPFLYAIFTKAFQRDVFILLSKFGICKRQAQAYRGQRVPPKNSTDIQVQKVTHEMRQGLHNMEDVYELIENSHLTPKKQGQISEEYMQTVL
Sequence of Nuclear receptor subfamily 1 group I member 3 (Homo sapiens) (Q14994 whole entry, looked up): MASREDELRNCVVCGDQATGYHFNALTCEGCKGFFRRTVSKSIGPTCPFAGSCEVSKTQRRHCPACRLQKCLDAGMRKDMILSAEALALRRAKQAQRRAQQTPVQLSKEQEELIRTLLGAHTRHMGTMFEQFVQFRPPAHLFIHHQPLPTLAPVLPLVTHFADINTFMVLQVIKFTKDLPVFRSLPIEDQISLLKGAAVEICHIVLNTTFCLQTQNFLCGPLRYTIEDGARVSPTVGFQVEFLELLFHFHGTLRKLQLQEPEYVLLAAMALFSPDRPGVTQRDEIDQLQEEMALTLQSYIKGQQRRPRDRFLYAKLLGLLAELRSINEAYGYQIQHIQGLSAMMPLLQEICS

Structure (SMILES): CCOC(=O)Cc1ccccc1
- Potency [1]: inactive
- Potency [2]: inactive
- Potency [3]: inactive
- Potency [4]: inactive
- Potency [5]: inactive
- Potency [6]: inactive
- Potency [7]: inactive
- Potency [8]: inactive
- Potency [9]: inactive
- Potency [10]: inactive
- Potency [11]: inactive
- Potency [12]: inactive
- Potency [13]: inactive
- Potency [14]: inactive

Structure (SMILES): CCNS(=O)(=O)C(F)(F)C(F)(F)C(F)(F)C(F)(F)C(F)(F)C(F)(F)C(F)(F)C(F)(F)F
- Potency [1]: inactive
- Potency [2]: inactive
- Potency [3]: inactive
- Potency [4]: inactive
- Potency [5]: inactive
- Potency [6]: inactive
- Potency [15]: inactive
- Potency [8]: inactive
- Potency [9]: inactive
- Potency [16]: inactive
- Potency [10]: inactive
- Potency [17]: inactive
- activity change, positive = activation [18]: -10.2%
- Potency [11]: inactive
- Potency [12]: inactive
- Potency [19]: inactive
- Potency [13]: inactive
- Potency [14]: inactive

Structure (SMILES): CC(C)N(C(=O)SC/C(Cl)=C/Cl)C(C)C
- Potency [1]: inactive
- Potency [2]: inactive
- Potency [3]: inactive
- Potency [4]: inactive
- Potency [5]: inactive
- Potency [6]: inactive
- Potency [7]: 17.3 µM (active)
- Potency [8]: inactive
- Potency [9]: inactive
- Potency [16]: inactive
- Potency [11]: inactive
- Potency [13]: inactive
- Potency [14]: 43.9 µM (active)

Structure (SMILES): CC(C)C(Br)C(=O)NC(N)=O (stereo unspecified)
- Potency [1]: inactive
- Potency [2]: inactive
- Potency [3]: inactive
- Potency [4]: inactive
- Potency [5]: inactive
- Potency [6]: inactive
- Potency [7]: inactive
- Potency [8]: inactive
- Potency [9]: inactive
- Potency [16]: inactive
- Potency [10]: inactive
- Potency [11]: inactive
- Potency [12]: inactive
- Potency [19]: inactive
- Potency [13]: inactive
- Potency [14]: inactive

Structure (SMILES): CC(Cc1ccc(O)cc1)NCC(O)c1cc(O)cc(O)c1 (stereo unspecified)
- Potency [1]: inactive
- Potency [2]: inactive
- Potency [3]: inactive
- Potency [4]: inactive
- Potency [5]: inactive
- Potency [6]: inactive
- Potency [7]: 0.841 µM (active)
- Potency [8]: inactive
- Potency [9]: inactive
- Potency [10]: inactive
- Potency [11]: inactive
- Potency [12]: inactive
- Potency [19]: inactive
- Potency [13]: inactive

Structure (SMILES): C=CCBr
- Potency [1]: inactive
- Potency [2]: inactive
- Potency [3]: inactive
- Potency [4]: inactive
- Potency [5]: inactive
- Potency [6]: inactive
- Potency [7]: inactive
- Potency [8]: inactive
- Potency [9]: inactive
- Potency [16]: inactive
- Potency [10]: inactive
- Potency [11]: inactive
- Potency [12]: inactive
- Potency [13]: inactive
- Potency [14]: inactive

Structure (SMILES): Clc1c(Cl)c(Cl)c(Cl)c(Cl)c1Cl
- activity change, negative = inhibition [1]: 2.81% [at 10.5 µM]
- viability change, negative = cytotoxic [2]: -2.28% [at 8.39 µM]
- activity change, negative = cytotoxicity [3]: 2.2% [at 8.39 µM]
- activity, negative = inhibition [4]: 2.04% [at 8.39 µM]
- activation [5]: -1% [at 8.39 µM]
- viability change, negative = cytotoxic [6]: 8.1% [at 8.39 µM]
- activation [7]: -17.5% [at 8.39 µM]
- activity change, negative = cytotoxicity [8]: 4.74% [at 6.97 µM]
- activation (H2AX phosphorylation) [9]: -0.165% [at 14 µM]
- activation [16]: -0.723% [at 7.01 µM]
- activity change, negative = cytotoxicity [10]: -1.8% [at 14 µM]
- activity change, negative = cytotoxicity [11]: -0.564% [at 6.97 µM]
- activity change, negative = cytotoxic [12]: 0.699% [at 6.97 µM]
- cytotoxicity [19]: -0.372% [at 6.97 µM]
- activity change, negative = cytotoxic [13]: 0.985% [at 6.97 µM]
- cytotoxicity increase [14]: -20.6% [at 6.97 µM]

Structure (SMILES): CC1CN1 (stereo unspecified)
- Potency [1]: inactive
- Potency [2]: inactive
- Potency [3]: inactive
- Potency [4]: inactive
- Potency [5]: inactive
- Potency [6]: inactive
- Potency [7]: inactive
- Potency [8]: inactive
- Potency [9]: inactive
- Potency [16]: inactive
- Potency [10]: inactive
- Potency [11]: inactive
- Potency [19]: inactive
- Potency [13]: inactive
- Potency [14]: inactive
